This is an account of results in publication PMC7862700, “An all-to-all approach to the identification of sequence-specific readers for epigenetic DNA modifications on cytosine”.

Holding throughout (test): DAPPL (digital affinity profiling via proximity ligation, sequencing); 10 mM Tris-HCl pH 7.5, 50 mM NaCl, 1 mM DTT, 4% glycerol, room temperature, 30 min; GST-TFs on glutathione beads, 16-mer random dsDNA library, 0.1% formaldehyde crosslink after washing; high values mean tight binding
One assay has as its target T1, ELK3 (Homo sapiens, UniProt P41970 1-407).
T1 sequence: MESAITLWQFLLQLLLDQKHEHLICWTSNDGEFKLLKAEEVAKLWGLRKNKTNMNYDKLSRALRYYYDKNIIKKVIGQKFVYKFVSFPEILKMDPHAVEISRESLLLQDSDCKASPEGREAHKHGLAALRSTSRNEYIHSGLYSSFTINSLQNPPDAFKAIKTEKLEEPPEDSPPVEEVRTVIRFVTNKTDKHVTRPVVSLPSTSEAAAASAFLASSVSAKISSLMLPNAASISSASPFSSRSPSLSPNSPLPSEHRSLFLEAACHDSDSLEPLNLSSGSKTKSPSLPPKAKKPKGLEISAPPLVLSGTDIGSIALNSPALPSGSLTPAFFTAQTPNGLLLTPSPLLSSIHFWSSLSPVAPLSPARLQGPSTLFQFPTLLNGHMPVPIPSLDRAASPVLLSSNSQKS
The note with it: protein: recombinant; tags: N-terminal GST; dsDNA, one strand shown. Put shortly: (§1)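 Pools were built from human transcription factors expressed in yeast as GST fusions, captured on glutathione beads and DNA-barcoded, along with a tag-only sample. Incubation with 200 nmole of a 16-mer random double-stranded DNA library lasted 30 min at room temperature in Tris/NaCl/DTT/glycerol buffer, and was followed by washing, 0.1% formaldehyde crosslinking, proximity ligation, PCR amplification and Illumina NextSeq500 sequencing. Binding signal is the quotient of each hexamer's read frequency for a factor and its frequency for the tag-only sample.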

In the next assay the target is T2, ELF5 (Homo sapiens, UniProt Q9UKW6-2 1-255).
T2 sequence: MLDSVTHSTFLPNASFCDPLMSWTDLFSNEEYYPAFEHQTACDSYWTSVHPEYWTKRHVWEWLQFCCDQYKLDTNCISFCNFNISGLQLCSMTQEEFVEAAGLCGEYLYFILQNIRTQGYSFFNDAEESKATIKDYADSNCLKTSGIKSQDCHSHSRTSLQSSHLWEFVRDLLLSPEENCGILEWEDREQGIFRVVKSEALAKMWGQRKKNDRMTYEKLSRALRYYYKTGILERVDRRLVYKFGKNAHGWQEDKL
The note with it: protein: recombinant; tags: N-terminal GST; dsDNA, one strand shown. The gist of the method:
as §1

The target in another assay is T3, FEV (Homo sapiens, UniProt Q99581 1-238).
T3 sequence: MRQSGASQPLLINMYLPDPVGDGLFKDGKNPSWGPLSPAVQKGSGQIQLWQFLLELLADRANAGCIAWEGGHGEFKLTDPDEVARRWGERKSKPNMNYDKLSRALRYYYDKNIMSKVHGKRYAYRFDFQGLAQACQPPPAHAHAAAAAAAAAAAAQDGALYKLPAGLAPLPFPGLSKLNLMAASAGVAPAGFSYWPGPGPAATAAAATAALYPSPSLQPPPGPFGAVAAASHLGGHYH
The note with it: protein: recombinant; tags: N-terminal GST; dsDNA, one strand shown. The gist of the method: as §1

The target in the next assay is CRX (Homo sapiens, UniProt O43186 1-299). Conditions: protein: recombinant; tags: N-terminal GST; dsDNA, one strand shown. Put shortly: as §1
CRX, sequence (O43186 whole entry): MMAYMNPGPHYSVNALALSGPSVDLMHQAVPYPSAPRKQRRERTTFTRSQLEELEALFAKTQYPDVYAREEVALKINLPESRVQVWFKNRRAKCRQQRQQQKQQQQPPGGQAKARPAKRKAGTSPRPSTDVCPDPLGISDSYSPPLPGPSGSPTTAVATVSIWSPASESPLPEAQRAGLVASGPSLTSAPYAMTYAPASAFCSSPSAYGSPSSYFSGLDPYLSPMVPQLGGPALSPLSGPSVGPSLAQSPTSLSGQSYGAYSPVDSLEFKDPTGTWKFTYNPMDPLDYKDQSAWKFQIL
The target in the next assay is T4, ETV2 (Homo sapiens, UniProt O00321 1-342).
T4 sequence: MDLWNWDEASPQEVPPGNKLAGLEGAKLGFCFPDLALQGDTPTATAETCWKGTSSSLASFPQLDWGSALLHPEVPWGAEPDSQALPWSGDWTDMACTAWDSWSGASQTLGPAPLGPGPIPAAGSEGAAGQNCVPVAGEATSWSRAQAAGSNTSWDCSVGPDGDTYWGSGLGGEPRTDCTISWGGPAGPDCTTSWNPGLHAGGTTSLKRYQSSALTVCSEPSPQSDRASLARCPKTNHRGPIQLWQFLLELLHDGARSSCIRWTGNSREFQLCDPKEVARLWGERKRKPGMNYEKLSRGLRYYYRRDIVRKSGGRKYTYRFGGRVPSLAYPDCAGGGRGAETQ
The note with it: protein: recombinant; tags: N-terminal GST; dsDNA, one strand shown. Put shortly: as §1

The next assay deals with T5, FLI1 (Homo sapiens, UniProt Q01543 1-452).
T5 sequence: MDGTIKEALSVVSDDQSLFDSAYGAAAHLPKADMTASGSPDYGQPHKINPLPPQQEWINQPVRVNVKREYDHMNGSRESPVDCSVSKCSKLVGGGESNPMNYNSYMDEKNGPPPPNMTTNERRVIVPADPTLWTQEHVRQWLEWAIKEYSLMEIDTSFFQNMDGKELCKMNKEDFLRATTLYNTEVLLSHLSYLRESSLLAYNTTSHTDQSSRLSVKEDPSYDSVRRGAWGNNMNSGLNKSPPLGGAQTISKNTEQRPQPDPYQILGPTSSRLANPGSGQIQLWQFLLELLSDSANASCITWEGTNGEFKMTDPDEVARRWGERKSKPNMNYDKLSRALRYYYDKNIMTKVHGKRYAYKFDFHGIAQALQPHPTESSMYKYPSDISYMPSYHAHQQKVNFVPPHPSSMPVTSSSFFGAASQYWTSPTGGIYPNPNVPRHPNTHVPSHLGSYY
The note with it: protein: recombinant; tags: N-terminal GST; dsDNA, one strand shown. Put shortly: as §1

The next assay addresses HSF1 (Homo sapiens, UniProt Q00613 1-529). Conditions: protein: recombinant; tags: N-terminal GST; chain copies: 3; dsDNA, one strand shown. Put shortly: as §1

HSF1, sequence (Q00613 whole entry): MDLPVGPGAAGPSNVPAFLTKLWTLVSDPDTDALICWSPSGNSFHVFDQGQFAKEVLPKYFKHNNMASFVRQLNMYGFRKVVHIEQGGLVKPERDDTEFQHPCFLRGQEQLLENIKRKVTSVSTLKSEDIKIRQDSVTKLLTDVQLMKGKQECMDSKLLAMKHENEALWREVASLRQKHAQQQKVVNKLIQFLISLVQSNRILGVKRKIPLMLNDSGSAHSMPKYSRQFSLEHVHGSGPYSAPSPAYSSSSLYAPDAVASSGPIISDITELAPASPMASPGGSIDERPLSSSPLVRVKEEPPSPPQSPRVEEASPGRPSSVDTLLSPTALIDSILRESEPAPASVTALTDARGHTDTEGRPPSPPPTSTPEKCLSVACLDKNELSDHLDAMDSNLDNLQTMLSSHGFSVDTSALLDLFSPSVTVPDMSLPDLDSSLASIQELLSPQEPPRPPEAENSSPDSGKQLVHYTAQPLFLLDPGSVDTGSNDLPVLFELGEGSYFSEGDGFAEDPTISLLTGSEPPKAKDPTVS

On to GGGTAT, for which the binding signal with ELK3 is 1.04 fold enrichment (6-mer frequency, TF over GST control).

On to CATAGT, for which the binding signal in the assay with ELF5 is 1 fold enrichment (6-mer frequency, TF over GST control).

As to TAGGCC, the binding signal was 1.05 fold enrichment (6-mer frequency, TF over GST control) with FEV and 1.21 fold enrichment (6-mer frequency, TF over GST control) with CRX.

Regarding GGACTT, the binding signal is 1.11 fold enrichment (6-mer frequency, TF over GST control) in the assay with ELK3; 1.4 fold enrichment (6-mer frequency, TF over GST control) with FEV; 1.19 fold enrichment (6-mer frequency, TF over GST control) with ETV2; 1.08 fold enrichment (6-mer frequency, TF over GST control) with CRX; 1.24 fold enrichment (6-mer frequency, TF over GST control) in the assay with ELF5.

CCACCG: the binding signal with ELK3 is 1.06 fold enrichment (6-mer frequency, TF over GST control); in the assay with FEV it was 1.26 fold enrichment (6-mer frequency, TF over GST control); with ELF5 it was 1.02 fold enrichment (6-mer frequency, TF over GST control).

With AGTACC, the binding signal in the assay with ETV2 was 1.03 fold enrichment (6-mer frequency, TF over GST control); with ELF5 it was 1.02 fold enrichment (6-mer frequency, TF over GST control).

As for AACTGT, the binding signal with ELK3 is 1.06 fold enrichment (6-mer frequency, TF over GST control); with ETV2 it was 1.15 fold enrichment (6-mer frequency, TF over GST control).

For GGATAC, the binding signal with ETV2 is 1.01 fold enrichment (6-mer frequency, TF over GST control); in the assay with ELF5, 1.02 fold enrichment (6-mer frequency, TF over GST control).

Turning to AGCGGC, in the assay with ELK3, the binding signal is 1.03 fold enrichment (6-mer frequency, TF over GST control).

On to GTACCA, for which the binding signal with FEV is 1.01 fold enrichment (6-mer frequency, TF over GST control).

For AGTCCT, the binding signal with ELK3 was 1.01 fold enrichment (6-mer frequency, TF over GST control); with ETV2, 1.02 fold enrichment (6-mer frequency, TF over GST control); with ELF5 it was 1.17 fold enrichment (6-mer frequency, TF over GST control).

For the sequence CAGTTC, the binding signal in the assay with ELF5 is 1 fold enrichment (6-mer frequency, TF over GST control).

Turning to GTCCGG, the binding signal in the assay with FEV was 1.15 fold enrichment (6-mer frequency, TF over GST control); with ELF5, 1.06 fold enrichment (6-mer frequency, TF over GST control).

As to GACCGG, the binding signal with ELK3 was 1.23 fold enrichment (6-mer frequency, TF over GST control); with FEV, 2.09 fold enrichment (6-mer frequency, TF over GST control); with ELF5 it was 1.08 fold enrichment (6-mer frequency, TF over GST control).

Regarding GAAACC, the binding signal was 1.08 fold enrichment (6-mer frequency, TF over GST control) with FEV; 1.06 fold enrichment (6-mer frequency, TF over GST control) with ETV2; 1.03 fold enrichment (6-mer frequency, TF over GST control) with ELF5.

In the case of AGCGTC, the binding signal is 1.05 fold enrichment (6-mer frequency, TF over GST control) with ELK3; 1.04 fold enrichment (6-mer frequency, TF over GST control) with FEV; 1.04 fold enrichment (6-mer frequency, TF over GST control) with ELF5.

In the case of GTGCCT, the binding signal in the assay with ETV2 was 1.22 fold enrichment (6-mer frequency, TF over GST control).

As for TGGTCG, the binding signal in the assay with ELK3 is 1.11 fold enrichment (6-mer frequency, TF over GST control); with ETV2 it was 1.08 fold enrichment (6-mer frequency, TF over GST control).

In the case of TATGAG, the binding signal with ELK3 is 1.02 fold enrichment (6-mer frequency, TF over GST control); with CRX, 1.1 fold enrichment (6-mer frequency, TF over GST control).

Turning to GCCCGG, the binding signal in the assay with FEV was 1.04 fold enrichment (6-mer frequency, TF over GST control); in the assay with ELF5, 1.05 fold enrichment (6-mer frequency, TF over GST control).

Regarding ATAGGG, the binding signal with ELK3 was 1.06 fold enrichment (6-mer frequency, TF over GST control); with ETV2 it was 1.08 fold enrichment (6-mer frequency, TF over GST control); with ELF5, 1.02 fold enrichment (6-mer frequency, TF over GST control).

For the sequence CATAGC, in the assay with ETV2, the binding signal is 1.06 fold enrichment (6-mer frequency, TF over GST control).

CTGTAG: in the assay with ELF5, the binding signal was 1.01 fold enrichment (6-mer frequency, TF over GST control).

Consider GGCTAT, for which the binding signal with FEV was 1.06 fold enrichment (6-mer frequency, TF over GST control); in the assay with ETV2, 1.06 fold enrichment (6-mer frequency, TF over GST control); with ELF5, 1.02 fold enrichment (6-mer frequency, TF over GST control).

CCAAGT: the binding signal with FLI1 was 1.02 fold enrichment (6-mer frequency, TF over GST control).

For ATAGGC, the binding signal with ELK3 was 1.02 fold enrichment (6-mer frequency, TF over GST control); with FEV, 1.07 fold enrichment (6-mer frequency, TF over GST control); with CRX, 1.14 fold enrichment (6-mer frequency, TF over GST control).

For AAACAG, the binding signal with ELF5 was 1.03 fold enrichment (6-mer frequency, TF over GST control).

On to GTTCGC, for which the binding signal was 1.06 fold enrichment (6-mer frequency, TF over GST control) with FLI1; 1.06 fold enrichment (6-mer frequency, TF over GST control) with FEV; 1.12 fold enrichment (6-mer frequency, TF over GST control) in the assay with HSF1; 1.11 fold enrichment (6-mer frequency, TF over GST control) with ETV2; 1.01 fold enrichment (6-mer frequency, TF over GST control) in the assay with ELF5.

On to AGCTAG, for which the binding signal was 1.05 fold enrichment (6-mer frequency, TF over GST control) with FLI1; 1 fold enrichment (6-mer frequency, TF over GST control) in the assay with ELK3; 1.21 fold enrichment (6-mer frequency, TF over GST control) in the assay with HSF1; 1.12 fold enrichment (6-mer frequency, TF over GST control) in the assay with ETV2; 1 fold enrichment (6-mer frequency, TF over GST control) with CRX.

Turning to TTAAGA, the binding signal was 1.05 fold enrichment (6-mer frequency, TF over GST control) with FLI1; 1.02 fold enrichment (6-mer frequency, TF over GST control) in the assay with ELK3; 1.01 fold enrichment (6-mer frequency, TF over GST control) in the assay with FEV; 1.95 fold enrichment (6-mer frequency, TF over GST control) in the assay with HSF1; 1.15 fold enrichment (6-mer frequency, TF over GST control) with ETV2; 2.97 fold enrichment (6-mer frequency, TF over GST control) with CRX.

For the sequence TTAGAT, the binding signal was 1.05 fold enrichment (6-mer frequency, TF over GST control) with FLI1; 1.09 fold enrichment (6-mer frequency, TF over GST control) with ELK3; 1.01 fold enrichment (6-mer frequency, TF over GST control) with FEV; 1.49 fold enrichment (6-mer frequency, TF over GST control) with HSF1; 1.16 fold enrichment (6-mer frequency, TF over GST control) with ETV2; 2.04 fold enrichment (6-mer frequency, TF over GST control) with CRX.

In the case of TGGATA, the binding signal with FLI1 was 1.08 fold enrichment (6-mer frequency, TF over GST control); with FEV, 1.03 fold enrichment (6-mer frequency, TF over GST control); in the assay with HSF1 it was 1.2 fold enrichment (6-mer frequency, TF over GST control); in the assay with ETV2 it was 1.02 fold enrichment (6-mer frequency, TF over GST control); in the assay with CRX it was 1.34 fold enrichment (6-mer frequency, TF over GST control); with ELF5, 1.04 fold enrichment (6-mer frequency, TF over GST control).

As for TAGATA, the binding signal with FLI1 is 1.07 fold enrichment (6-mer frequency, TF over GST control); with ELK3, 1.02 fold enrichment (6-mer frequency, TF over GST control); with HSF1 it was 1.46 fold enrichment (6-mer frequency, TF over GST control); with ETV2, 1.12 fold enrichment (6-mer frequency, TF over GST control); with CRX, 1.48 fold enrichment (6-mer frequency, TF over GST control).

With ATAAGT, the binding signal with FLI1 is 1.08 fold enrichment (6-mer frequency, TF over GST control); in the assay with ELK3, 1.09 fold enrichment (6-mer frequency, TF over GST control); with HSF1 it was 1.28 fold enrichment (6-mer frequency, TF over GST control); in the assay with ETV2 it was 1.05 fold enrichment (6-mer frequency, TF over GST control); with CRX, 1.79 fold enrichment (6-mer frequency, TF over GST control).
